Out of some 5,500 compounds screened, about 2,000 (36%) were called active. Roughly 18% stayed inconclusive and do not appear here. Cut-off read from the data, not from the text of the source: active = normalized growth mostly below about 0.91 (no sharp cut-off); inconclusive = no clear call, values can overlap the other calls; inactive = mostly above about 0.92. This is one part of the list.
Assay: chemical genetic growth profiling, strain panel (AID 1159580);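 note: tested at 20 µM; growth read once vehicle control cultures reached saturation at 30 °C; 1 = growth at the plate median or of vehicle wells; lower values mean less growth of the strain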
Conditions: growth OD

Measured: normalized growth

COc1ccc2c(c1O)OCC1c3cc4c(cc3OC21)OCO4 (stereo unspecified)
inactive: S. cerevisiae deletion strains, locus YAL013W, strain DEP1, active compounds read low 0.991 | S. cerevisiae deletion strains, locus YBR021W, strain FUR4, active compounds read low 0.964 | S. cerevisiae deletion strains, locus YBR229C, strain ROT2, active compounds read low 0.96 | S. cerevisiae deletion strains, locus YCL029C, strain bik1, active compounds read low 1 | S. cerevisiae deletion strains, locus YDL035C, strain GPR1, active compounds read low 0.935 | S. cerevisiae deletion strains, locus YDL074C, strain BRE1, active compounds read low 0.882 | S. cerevisiae deletion strains, locus YDL101C, strain DUN1, active compounds read low 0.953 | S. cerevisiae deletion strains, locus YDL134C, strain PPH21, active compounds read low 0.986 | S. cerevisiae deletion strains, locus YDL185W, strain tfp1, active compounds read low 0.957 | S. cerevisiae deletion strains, locus YDL192W, strain arf1, active compounds read low 0.986 | S. cerevisiae deletion strains, locus YDR101C, strain arx1, active compounds read low 0.986 | S. cerevisiae deletion strains, locus YDR150W, strain NUM1, active compounds read low 0.983 | S. cerevisiae deletion strains, locus YDR162C, strain NBP2, active compounds read low 0.88 | S. cerevisiae deletion strains, locus YDR318W, strain mcm21, active compounds read low 0.979 | S. cerevisiae deletion strains, locus YDR388W, active compounds read low 1 | S. cerevisiae deletion strains, locus YDR502C, strain sam2, active compounds read low 0.952 | S. cerevisiae deletion strains, locus YEL061C, strain CIN8, active compounds read low 0.987 | S. cerevisiae deletion strains, locus YER110C, active compounds read low 0.994 | S. cerevisiae deletion strains, locus YER155C, strain BEM2, active compounds read low 1 | S. cerevisiae deletion strains, locus YER167W, strain BCK2, active compounds read low 1 | S. cerevisiae deletion strains, locus YGL078C, strain dbp3, active compounds read low 0.983 | S. cerevisiae deletion strains, locus YGL086W, strain mad1, active compounds read low 0.996 | S. cerevisiae deletion strains, locus YGL248W, strain PDE1, active compounds read low 0.974 | S. cerevisiae deletion strains, locus YGR078C, strain PAC10, active compounds read low 0.909 | S. cerevisiae deletion strains, locus YGR135W, strain pre9, active compounds read low 0.958 | S. cerevisiae deletion strains, locus YGR229C, strain SMI1, active compounds read low 0.909 | S. cerevisiae deletion strains, locus YGR252W, strain gcn5, active compounds read low 0.857 | S. cerevisiae deletion strains, locus YHR030C, strain SLT2, active compounds read low 1 | S. cerevisiae deletion strains, locus YHR079C, strain IRE1 (second series), active compounds read low 0.982 | S. cerevisiae deletion strains, locus YHR094C, strain hxt1, active compounds read low 1 | S. cerevisiae deletion strains, locus YHR129C, strain ARP1, active compounds read low 0.988 | S. cerevisiae deletion strains, locus YHR200W, strain rpn10, active compounds read low 0.998 | S. cerevisiae deletion strains, locus YIL066C, strain RNR3, active compounds read low 0.974 | S. cerevisiae deletion strains, locus YIL073C, strain SPO22, active compounds read low 1.01 | S. cerevisiae deletion strains, locus YIL125W, strain kgd1, active compounds read low 0.99 | S. cerevisiae deletion strains, locus YIR030C, strain dcg1, active compounds read low 0.986 | S. cerevisiae deletion strains, locus YJL095W, strain BCK1, active compounds read low 0.924 | S. cerevisiae deletion strains, locus YJL134W, strain LCB3, active compounds read low 0.998 | S. cerevisiae deletion strains, locus YJL168C, strain set2, active compounds read low 0.987 | S. cerevisiae deletion strains, locus YJL187C, strain SWE1 (second series), active compounds read low 0.939 | S. cerevisiae deletion strains, locus YJR043C, strain POL32, active compounds read low 0.987 | S. cerevisiae deletion strains, locus YJR075W, strain HOC1, active compounds read low 0.939 | S. cerevisiae deletion strains, locus YKL009W, strain mrt4, active compounds read low 0.92 | S. cerevisiae deletion strains, locus YKL068W, active compounds read low 0.998 | S. cerevisiae deletion strains, locus YKL085W, strain MDH1 (second series), active compounds read low 1.01 | S. cerevisiae deletion strains, locus YKL085W, strain MDH1, active compounds read low 1.01 | S. cerevisiae deletion strains, locus YKL190W, strain CNB1, active compounds read low 0.979 | S. cerevisiae deletion strains, locus YKR001C, strain vps1, active compounds read low 0.963 | S. cerevisiae deletion strains, locus YLR039C, strain RIC1, active compounds read low 0.846 | S. cerevisiae deletion strains, locus YLR058C, strain SHM2, active compounds read low 0.971 | S. cerevisiae deletion strains, locus YLR102C, strain apc9, active compounds read low 0.983 | S. cerevisiae deletion strains, locus YLR262C, strain YPT6, active compounds read low 0.851 | S. cerevisiae deletion strains, locus YLR268W, strain sec22, active compounds read low 0.938 | S. cerevisiae deletion strains, locus YLR330W, strain CHS5, active compounds read low 0.991 | S. cerevisiae deletion strains, locus YLR342W, strain FKS1 (second series), active compounds read low 0.946 | S. cerevisiae deletion strains, locus YLR371W, strain rom2, active compounds read low 1 | S. cerevisiae deletion strains, locus YLR418C, strain cdc73, active compounds read low 0.903 | S. cerevisiae deletion strains, locus YML016C, strain PPZ1, active compounds read low 0.992 | S. cerevisiae deletion strains, locus YML032C, strain rad52, active compounds read low 0.987 | S. cerevisiae deletion strains, locus YML124C, strain tub3, active compounds read low 1.01 | S. cerevisiae deletion strains, locus YMR078C, strain ctf18, active compounds read low 0.988 | S. cerevisiae deletion strains, locus YMR223W, strain ubp8, active compounds read low 0.976 | S. cerevisiae deletion strains, locus YMR263W, strain SAP30, active compounds read low 0.929 | S. cerevisiae deletion strains, locus YMR307W, strain GAS1, active compounds read low 1.04 | S. cerevisiae deletion strains, locus YNL067W, strain RPL9B, active compounds read low 0.929 | S. cerevisiae deletion strains, locus YNL128W, strain TEP1, active compounds read low 0.929 | S. cerevisiae deletion strains, locus YNL153C, strain GIM3, active compounds read low 0.936 | S. cerevisiae deletion strains, locus YNL233W, strain BNI4, active compounds read low 0.971 | S. cerevisiae deletion strains, locus YNL250W, strain rad50, active compounds read low 0.994 | S. cerevisiae deletion strains, locus YNL271C, strain bni1, active compounds read low 0.98 | S. cerevisiae deletion strains, locus YNL298W, strain CLA4, active compounds read low 0.958 | S. cerevisiae deletion strains, locus YNL322C, strain KRE1, active compounds read low 0.981 | S. cerevisiae deletion strains, locus YNR052C, strain pop2, active compounds read low 0.987 | S. cerevisiae deletion strains, locus YOL006C, strain TOP1, active compounds read low 0.783 | S. cerevisiae deletion strains, locus YOL012C, strain htz1 1.07 | S. cerevisiae deletion strains, locus YOL147C, strain pex11, active compounds read low 1 | S. cerevisiae deletion strains, locus YOR061W, strain CKA2, active compounds read low 0.969 | S. cerevisiae deletion strains, locus YOR069W, strain VPS5, active compounds read low 1 | S. cerevisiae deletion strains, locus YOR136W, strain idh2, active compounds read low 0.999 | S. cerevisiae deletion strains, locus YOR144C, strain elg1, active compounds read low 0.994 | S. cerevisiae deletion strains, locus YOR184W, strain ser1, active compounds read low 0.907 | S. cerevisiae deletion strains, locus YOR316C, strain cot1, active compounds read low 0.988 | S. cerevisiae deletion strains, locus YPL055C, strain LGE1, active compounds read low 0.883 | S. cerevisiae deletion strains, locus YPL241C, strain CIN2, active compounds read low 0.99 | S. cerevisiae deletion strains, locus YPR119W, strain clb2, active compounds read low 0.999 | S. cerevisiae deletion strains, locus YPR141C, strain kar3, active compounds read low 0.997 | S. cerevisiae deletion strains, locus YPR163C, strain tif3, active compounds read low 0.964 | S. cerevisiae deletion strains, locus YPR167C, strain met16, active compounds read low 0.984 | S. cerevisiae deletion strains, strain wtn01, active compounds read low 0.946 | S. cerevisiae strains, strain wild type, active compounds read low 0.994
active: S. cerevisiae deletion strains, locus YNL307C, strain MCK1, active compounds read low 0.904
